# B1: unnamed (peptide)
# chain: RTRRRPPPPPIPSTQ
# B2: unnamed (peptide)
# chain: RMVRRRPLRVQFSAR
# Columns and labels:
# Assay in all cases: SPOT peptide array binding signal intensity (averaged, normalized) (arbitrary units (background-subtracted, floor 0; scale differs between SH3 domains)); higher = stronger binding of the SH3 domain to the peptide
# AgAbp1 = target: AgAbp1
# Method in brief: (§1)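 Spot intensities were captured after detection with anti-GST antibody, an HRP-linked anti-mouse secondary and luminol, and quantified with Genespotter. The probes were GST-fused SH3 domains from four yeast species, produced in E. coli BL21(DE3), purified on glutathione Sepharose and incubated at 10 μg/ml overnight at 4°C on cellulose-bound synthetic 15-mer peptides with cysteines replaced by serines. Binding signal is the normalized, background-subtracted spot intensity averaged over replicates, and its arbitrary units differ between domains.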
# AgBbc1 = target: AgBbc1
# Method in brief: as §1
# AgBem1-D1 = target: AgBem1-D1
# Method in brief: as §1
# AgBzz1-D1 = target: AgBzz1-D1
# Method in brief: as §1
# AgBzz1-D2 = target: AgBzz1-D2
# Method in brief: as §1
# AgCyk3 = target: AgCyk3
# Method in brief: as §1
# AgFus1 = target: AgFus1
# Method in brief: as §1
# AgHof1 = target: AgHof1
# Method in brief: as §1
# AgHse1 = target: AgHse1
# Method in brief: as §1
# AgLsb1 = target: AgLsb1
# Method in brief: as §1
# AgLsb4 = target: AgLsb4
# Method in brief: as §1
# AgMyo5 = target: AgMyo5
# Method in brief: as §1
# AgNbp2 = target: AgNbp2
# Method in brief: as §1
# AgRvs167 = target: AgRvs167
# Method in brief: as §1
# AgSho1 = target: AgSho1
# Method in brief: as §1
# AgSla1-D1-D2 = target: AgSla1-D1-D2
# Method in brief: as §1
# AgSla1-D3 = target: AgSla1-D3
# Method in brief: as §1
# CaAbp1-D1 = target: CaAbp1-D1
# Method in brief: as §1
# CaAbp1-D2 = target: CaAbp1-D2
# Method in brief: as §1
# CaBbc1 = target: CaBbc1
# Method in brief: as §1
# CaBem1-D1 = target: CaBem1-D1
# Method in brief: as §1
# CaBzz1-D1 = target: CaBzz1-D1
# Method in brief: as §1
# CaBzz1-D2 = target: CaBzz1-D2
# Method in brief: as §1
# CaCyk3 = target: CaCyk3
# Method in brief: as §1
# CaFus1 = target: CaFus1
# Method in brief: as §1
# CaHof1 = target: CaHof1
# Method in brief: as §1
# CaHse1 = target: CaHse1
# Method in brief: as §1
# CaLsb1 = target: CaLsb1
# Method in brief: as §1
# CaLsb4 = target: CaLsb4
# Method in brief: as §1
# CaMyo5 = target: CaMyo5
# Method in brief: as §1
# CaNbp2 = target: CaNbp2
# Method in brief: as §1
# CaRvs167 = target: CaRvs167
# Method in brief: as §1
# CaRvs167-3 = target: CaRvs167-3
# Method in brief: as §1
# CaSho1 = target: CaSho1
# Method in brief: as §1
# CaSla1-D1-D2 = target: CaSla1-D1-D2
# Method in brief: as §1
# CaSla1-D3 = target: CaSla1-D3
# Method in brief: as §1
# ScAbp1 = target: ScAbp1
# Method in brief: as §1
# ScBbc1 = target: ScBbc1
# Method in brief: as §1
# ScBem1-D1 = target: ScBem1-D1
# Method in brief: as §1
# ScBzz1-D1 = target: ScBzz1-D1
# Method in brief: as §1
# ScBzz1-D2 = target: ScBzz1-D2
# Method in brief: as §1
# ScCyk3 = target: ScCyk3
# Method in brief: as §1
# ScFus1 = target: ScFus1
# Method in brief: as §1
# ScHof1 = target: ScHof1
# Method in brief: as §1
# ScHse1 = target: ScHse1
# Method in brief: as §1
# ScLsb1 = target: ScLsb1
# Method in brief: as §1
# ScLsb2 = target: ScLsb2
# Method in brief: as §1
# ScLsb3 = target: ScLsb3
# Method in brief: as §1
# ScLsb4 = target: ScLsb4
# Method in brief: as §1
# ScMyo3 = target: ScMyo3
# Method in brief: as §1
# ScMyo5 = target: ScMyo5
# Method in brief: as §1
# ScNbp2 = target: ScNbp2
# Method in brief: as §1
# ScPex13 = target: ScPex13
# Method in brief: as §1
# ScRvs167 = target: ScRvs167
# Method in brief: as §1
# ScSho1 = target: ScSho1
# Method in brief: as §1
# ScSla1-D1-D2 = target: ScSla1-D1-D2
# Method in brief: as §1
# ScSla1-D3 = target: ScSla1-D3
# Method in brief: as §1
# SpAbp1-D1 = target: SpAbp1-D1
# Method in brief: as §1
# SpBbc1 = target: SpBbc1
# Method in brief: as §1
# SpBzz1-D1 = target: SpBzz1-D1
# Method in brief: as §1
# SpBzz1-D2 = target: SpBzz1-D2
# Method in brief: as §1
# SpCyk3 = target: SpCyk3
# Method in brief: as §1
# SpHof1 = target: SpHof1
# Method in brief: as §1
# SpHof1-2 = target: SpHof1-2
# Method in brief: as §1
# SpHof1-3 = target: SpHof1-3
# Method in brief: as §1
# SpHse1 = target: SpHse1
# Method in brief: as §1
# SpLsb1 = target: SpLsb1
# Method in brief: as §1
# SpLsb4 = target: SpLsb4
# Method in brief: as §1
# SpMyo1 = target: SpMyo1
# Method in brief: as §1
# SpNbp2 = target: SpNbp2
# Method in brief: as §1
# SpPex13 = target: SpPex13
# Method in brief: as §1
# SpRvs167 = target: SpRvs167
# Method in brief: as §1
# SpSla1-D1-D2 = target: SpSla1-D1-D2
# Method in brief: as §1
# SpSla1-D3 = target: SpSla1-D3
# Method in brief: as §1
binder,measurement,setting,value
B1,SPOT peptide array binding signal intensity,AgAbp1,334
same,SPOT peptide array binding signal intensity,AgBbc1,531
same,SPOT peptide array binding signal intensity,AgBem1-D1,308
same,SPOT peptide array binding signal intensity,AgBzz1-D1,3430
same,SPOT peptide array binding signal intensity,AgBzz1-D2,1460
same,SPOT peptide array binding signal intensity,AgCyk3,2
same,SPOT peptide array binding signal intensity,AgFus1,87
same,SPOT peptide array binding signal intensity,AgHof1,256
same,SPOT peptide array binding signal intensity,AgHse1,91
same,SPOT peptide array binding signal intensity,AgLsb1,370
same,SPOT peptide array binding signal intensity,AgLsb4,136
same,SPOT peptide array binding signal intensity,AgMyo5,339
same,SPOT peptide array binding signal intensity,AgNbp2,2690
same,SPOT peptide array binding signal intensity,AgRvs167,99.3
same,SPOT peptide array binding signal intensity,AgSho1,27
same,SPOT peptide array binding signal intensity,AgSla1-D1-D2,23
same,SPOT peptide array binding signal intensity,AgSla1-D3,735
same,SPOT peptide array binding signal intensity,CaAbp1-D1,748
same,SPOT peptide array binding signal intensity,CaAbp1-D2,1060
same,SPOT peptide array binding signal intensity,CaBbc1,965
same,SPOT peptide array binding signal intensity,CaBem1-D1,124
same,SPOT peptide array binding signal intensity,CaBzz1-D1,7320
same,SPOT peptide array binding signal intensity,CaBzz1-D2,4870
same,SPOT peptide array binding signal intensity,CaCyk3,53.5
same,SPOT peptide array binding signal intensity,CaFus1,452
same,SPOT peptide array binding signal intensity,CaHof1,0.5
same,SPOT peptide array binding signal intensity,CaHse1,21
same,SPOT peptide array binding signal intensity,CaLsb1,1.25
same,SPOT peptide array binding signal intensity,CaLsb4,1170
same,SPOT peptide array binding signal intensity,CaMyo5,19.8
same,SPOT peptide array binding signal intensity,CaNbp2,1440
same,SPOT peptide array binding signal intensity,CaRvs167,111
same,SPOT peptide array binding signal intensity,CaRvs167-3,22.5
same,SPOT peptide array binding signal intensity,CaSho1,98
same,SPOT peptide array binding signal intensity,CaSla1-D1-D2,2100
same,SPOT peptide array binding signal intensity,CaSla1-D3,391
same,SPOT peptide array binding signal intensity,ScAbp1,114
same,SPOT peptide array binding signal intensity,ScBbc1,511
same,SPOT peptide array binding signal intensity,ScBem1-D1,13.5
same,SPOT peptide array binding signal intensity,ScBzz1-D1,1990
same,SPOT peptide array binding signal intensity,ScBzz1-D2,258
same,SPOT peptide array binding signal intensity,ScCyk3,19
same,SPOT peptide array binding signal intensity,ScFus1,40.5
same,SPOT peptide array binding signal intensity,ScHof1,2
same,SPOT peptide array binding signal intensity,ScHse1,473
same,SPOT peptide array binding signal intensity,ScLsb1,492
same,SPOT peptide array binding signal intensity,ScLsb2,559
same,SPOT peptide array binding signal intensity,ScLsb3,2080
same,SPOT peptide array binding signal intensity,ScLsb4,258
same,SPOT peptide array binding signal intensity,ScMyo3,940
same,SPOT peptide array binding signal intensity,ScMyo5,1490
same,SPOT peptide array binding signal intensity,ScNbp2,3190
same,SPOT peptide array binding signal intensity,ScPex13,318
same,SPOT peptide array binding signal intensity,ScRvs167,1430
same,SPOT peptide array binding signal intensity,ScSho1,894
same,SPOT peptide array binding signal intensity,ScSla1-D1-D2,3110
same,SPOT peptide array binding signal intensity,ScSla1-D3,883
same,SPOT peptide array binding signal intensity,SpAbp1-D1,505
same,SPOT peptide array binding signal intensity,SpBbc1,85.8
same,SPOT peptide array binding signal intensity,SpBzz1-D1,4250
same,SPOT peptide array binding signal intensity,SpBzz1-D2,1520
same,SPOT peptide array binding signal intensity,SpCyk3,1
same,SPOT peptide array binding signal intensity,SpHof1,361
same,SPOT peptide array binding signal intensity,SpHof1-2,53.5
same,SPOT peptide array binding signal intensity,SpHof1-3,340
same,SPOT peptide array binding signal intensity,SpHse1,72.2
same,SPOT peptide array binding signal intensity,SpLsb1,370
same,SPOT peptide array binding signal intensity,SpLsb4,1730
same,SPOT peptide array binding signal intensity,SpMyo1,800
same,SPOT peptide array binding signal intensity,SpNbp2,29.5
same,SPOT peptide array binding signal intensity,SpPex13,26.5
same,SPOT peptide array binding signal intensity,SpRvs167,1250
same,SPOT peptide array binding signal intensity,SpSla1-D1-D2,907
same,SPOT peptide array binding signal intensity,SpSla1-D3,2.5
B2,SPOT peptide array binding signal intensity,CaNbp2,1470
same,SPOT peptide array binding signal intensity,CaRvs167,190
same,SPOT peptide array binding signal intensity,CaRvs167-3,216
same,SPOT peptide array binding signal intensity,CaSho1,1620
same,SPOT peptide array binding signal intensity,CaSla1-D1-D2,590
same,SPOT peptide array binding signal intensity,CaSla1-D3,700
same,SPOT peptide array binding signal intensity,ScAbp1,188
same,SPOT peptide array binding signal intensity,ScBbc1,90.2
same,SPOT peptide array binding signal intensity,ScBem1-D1,142
same,SPOT peptide array binding signal intensity,ScBzz1-D1,39.5
same,SPOT peptide array binding signal intensity,ScBzz1-D2,238
same,SPOT peptide array binding signal intensity,ScCyk3,81.5
same,SPOT peptide array binding signal intensity,ScFus1,1530
same,SPOT peptide array binding signal intensity,ScHof1,12
same,SPOT peptide array binding signal intensity,ScHse1,2920
same,SPOT peptide array binding signal intensity,ScLsb1,23.2
same,SPOT peptide array binding signal intensity,ScLsb2,14
same,SPOT peptide array binding signal intensity,ScLsb3,1400
same,SPOT peptide array binding signal intensity,ScLsb4,364
same,SPOT peptide array binding signal intensity,ScMyo3,16
same,SPOT peptide array binding signal intensity,ScMyo5,2
same,SPOT peptide array binding signal intensity,ScNbp2,1660
same,SPOT peptide array binding signal intensity,ScPex13,40
same,SPOT peptide array binding signal intensity,ScRvs167,164
same,SPOT peptide array binding signal intensity,ScSho1,1900
same,SPOT peptide array binding signal intensity,ScSla1-D1-D2,1030
same,SPOT peptide array binding signal intensity,ScSla1-D3,217
same,SPOT peptide array binding signal intensity,SpAbp1-D1,558
same,SPOT peptide array binding signal intensity,SpBbc1,38.8
same,SPOT peptide array binding signal intensity,SpBzz1-D1,224
same,SPOT peptide array binding signal intensity,SpBzz1-D2,30.5
same,SPOT peptide array binding signal intensity,SpCyk3,7
same,SPOT peptide array binding signal intensity,SpHof1,556
same,SPOT peptide array binding signal intensity,SpHof1-2,29.5
same,SPOT peptide array binding signal intensity,SpHof1-3,862
same,SPOT peptide array binding signal intensity,SpHse1,874
same,SPOT peptide array binding signal intensity,SpLsb1,21
same,SPOT peptide array binding signal intensity,SpLsb4,1330
same,SPOT peptide array binding signal intensity,SpMyo1,46.2
same,SPOT peptide array binding signal intensity,SpNbp2,1850
same,SPOT peptide array binding signal intensity,SpPex13,320
same,SPOT peptide array binding signal intensity,SpRvs167,66.2
same,SPOT peptide array binding signal intensity,SpSla1-D1-D2,15
same,SPOT peptide array binding signal intensity,SpSla1-D3,81
